From PubChem
Mcl1 Noxa PPI: disrupts binding of human Mcl-1 to Noxa peptide | AID 1022 | TR-FRET Mcl-1/Noxa peptide binding, 2 h | actives 1.5% (n = 220,000) | inhibition, % at 21.7 µM | Q07820;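 active means compounds that cut the protein-peptide binding signal by more than 50% relative to plate controls in a single-dose test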;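 further: His-tagged Mcl-1 with rhodamine Noxa BH3 peptide and terbium anti-His antibody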
Target sequence (Q07820 whole entry, looked up): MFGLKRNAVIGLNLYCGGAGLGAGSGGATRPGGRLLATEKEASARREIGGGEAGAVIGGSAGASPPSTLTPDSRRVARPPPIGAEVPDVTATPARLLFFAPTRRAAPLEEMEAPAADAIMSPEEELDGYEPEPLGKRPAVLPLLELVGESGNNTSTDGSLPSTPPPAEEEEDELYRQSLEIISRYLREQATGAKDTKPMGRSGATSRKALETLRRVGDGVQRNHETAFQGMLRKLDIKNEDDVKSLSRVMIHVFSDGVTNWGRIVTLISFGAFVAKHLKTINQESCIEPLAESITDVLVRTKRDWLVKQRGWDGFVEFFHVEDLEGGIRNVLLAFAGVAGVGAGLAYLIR
MCL1 BIM primary: disrupts human MCL1 binding to BIM-BH3 peptide; Q07820; actives 0.68% (n = 320,000); GST-MCL1 / FITC-Bim-BH3 fluorescence polarization; inhibition, % at 10.9 µM;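 active means inhibition above the mean inhibition of all tested compounds plus 3 SD, set per campaign, cut at about 40% in these data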;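 further: higher means more loss of mP so more displacement of Bim peptide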
14-3-3 Bad inh: disrupts binding of bovine 14-3-3 zeta to phospho-Bad peptide; P63103; TR-FRET 14-3-3zeta/Dy647-pBad peptide displacement, 1 h; inhibition, % at 21.7 µM; actives 0.71% (n = 220,000);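 active means inhibition above about 70%, limit read from the data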
Target sequence (P63103 whole entry, looked up): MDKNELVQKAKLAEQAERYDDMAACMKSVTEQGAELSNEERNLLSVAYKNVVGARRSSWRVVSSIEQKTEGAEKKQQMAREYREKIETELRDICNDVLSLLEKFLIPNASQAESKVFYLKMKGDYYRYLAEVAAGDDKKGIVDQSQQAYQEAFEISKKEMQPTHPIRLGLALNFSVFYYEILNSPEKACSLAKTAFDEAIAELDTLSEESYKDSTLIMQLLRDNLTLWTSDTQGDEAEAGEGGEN
Bim-Mcl-1: disrupts Bim peptide binding to human Mcl-1 | inhibition, % at 10 µM | actives 0.1% (n = 190,000) | Bead-based flow cytometry, Bim peptide-Mcl-1 binding | Q07820; in the data active means inhibition above about 40%
Mcl1-Bid inh: Mcl-1/Bid interaction inhibition; Q07820; TR-FRET Mcl-1/Bid-Dy647 peptide binding, 1536-well; inhibition, % at 21.7 µM; actives 0.97% (n = 220,000);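 active means compounds that cut the binding signal by more than half at the single screening dose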;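 further: His-tagged Mcl-1 with europium anti-His antibody binding Bid BH3 peptide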
eIF4E 4G PPI: inhibitors of eIF4E and eIF4G interaction in translation initiation | TR-FRET eIF4E-eIF4GI(517-606) binding, 2 h | inhibition, % at 21.7 µM | actives 0.37% (n = 220,000) | AID 782;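 active means inhibition above about 30%, limit read from the data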
BCLXL inh confirm: Bcl-xL (human) inhibition, MCL1 counter-screen confirmation. inhibition, % at 10.9 µM. GST-Bcl-xL / FITC-Bim BH3 peptide FP binding. actives 54% (n = 1,700). shares compounds with MCL1 BIM primary;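 active means inhibition above a cutoff equal to the mean inhibition of all tested compounds plus 3 SD, cut at about 30% in these data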
MCL1 inh confirm: MCL1-BIM-BH3 interaction inhibition, confirmation; inhibition, % at 10.9 µM; actives 61% (n = 1,700); GST-MCL1 / FITC-Bim-BH3 fluorescence polarization; AID 2168; shares compounds with MCL1 BIM primary;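 active means inhibition above the average of all tested compounds plus 3 SD, cut at about 40% in these data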
Hits are given with their value; n = inactive; x = no result shown; + = active, no number; [ ] = dose if it differs, or a comment. Sampled rows, rich in hits. Any-hit rate of the full collection: about 2.6%.

SMILES	Mcl1 Noxa PPI	MCL1 BIM primary	14-3-3 Bad inh	Bim-Mcl-1	Mcl1-Bid inh	eIF4E 4G PPI	BCLXL inh confirm	MCL1 inh confirm
c1ccc(NC2=NCCN2CCCC2CCCCC2)cc1	x	n	x	x	x	x	x	x
Cc1ccc(OCCOCCn2ccnc2)c(Br)c1	n	44	n	n	n	n	n	n
Cc1oc(-c2ccccc2)nc1C(=O)O	n	n	n	n	n	n	x	x
C=CCn1c(CSc2ccccc2[N+](=O)[O-])n[nH]c1=S	x	45.5	x	x	x	x	n	46.2
CC1(NC(=O)CCc2nc3sc4c(c3c(=O)[nH]2)CCCC4)CCS(=O)(=O)C1 (configuration not stated)	x	41.6	x	x	x	x	n	44.3
N#Cc1c(-c2ccco2)cc(-c2ccccn2)nc1N	65.9	43.1	n	n	n	n	n	n
CCCOc1ccc(N)cc1N	76	124	92[fluorescence artefact?]	n	n	n	40	45
O=C(NN1CCOCC1)c1cc(-c2ccc(Br)s2)nc2ccccc12	n	n	n	n	n	n	x	x
O=C(c1cc2ccccc2[nH]1)N(Cc1cccnc1)CC1CCCN(C2CCCCC2)C1 (configuration not stated)	x	n	x	x	x	x	x	x
O=C1NC(=S)/C(=C\c2ccc(-c3ccccc3Cl)o2)S1	100.2	61.8	n	n	n	n	90.9	115.7
Cc1ccsc1C1C=C(c2cccc(Br)c2)Nc2ncnn21 (configuration not stated)	n	118	n	n	n	n	71	83
CN(C)/C=C1\C=C2C(=O)c3ccccc3N2C1=O	n	116	n	x	n	n	115	121
O=C(CN1CCN(c2ccccc2)CC1)NC(=O)NCc1ccco1	n	n	n	n	n	n	x	x
COc1ccc(C2=CC3=C(Br)C(=O)C(C)(OC(=O)c4ccco4)C(=O)C3=CO2)cc1 (configuration not stated)	63	54	n	x	n	n	35	76
OCCN1CCN(c2nc(-c3ccccc3O)nc3ccccc23)CC1	x	n	x	x	x	x	x	x
CCOC(=O)c1c2c3c(c(Cl)ccc3[nH]c1=O)C(=O)c1ccccc1-2	n	x	n	n	n	n	x	x
Cc1ccc(N2C3=C(C(=O)CC(C)(C)C3)C(c3cn(C)nc3C)C3=C2CC(C)(C)CC3=O)cc1	x	104	x	x	x	x	116	158
O=C(O)CC(C(=O)Nc1ccc(Cl)cc1)N1CCCCCC1 (configuration not stated)	x	n	x	x	x	x	x	x
CC(=O)N1CCOc2ccc(S(=O)(=O)N3CCC(C(=O)NCc4ccc(C)cc4)CC3)cc21	x	n	x	x	x	x	x	x
Cc1ccc(NC(=O)COc2cccc3c2OC(C)(C)C3)c(O)c1	x	n	x	x	x	x	x	x
CNc1ccccc(-c2ccc3ccccc3n2)c1=O	n	58.5	n	n	n	n	78.6	94.9
O=C(c1ccncc1)N1CCN(C(=O)c2cccs2)CC1	n	n	n	n	n	n	x	x
COc1ccc(-c2ccc([C@H]3[C@@H]4C=CCC[C@@]4(C)C(=O)N3Cc3ccccc3)c(F)c2)cc1	n	n	n	x	n	n	x	x
O=C1C(Br)=Cc2cccc3cccc1c23	n	135	n	x	n	n	97	133
COCCNc1nnc(SCC(=O)NNC(=O)c2ccc([N+](=O)[O-])cc2)s1	x	74.6	x	x	x	x	n	n
SMILES	Mcl1 Noxa PPI	MCL1 BIM primary	14-3-3 Bad inh	Bim-Mcl-1	Mcl1-Bid inh	eIF4E 4G PPI	BCLXL inh confirm	MCL1 inh confirm
COc1ccccc1OCC(=O)N/N=C/C=C/c1ccc([N+](=O)[O-])o1	n	41	n	n	n	n	n	n
O=C(COC(=O)C1CC2C=CC1C2)NCc1ccc(F)cc1 (configuration not stated)	n	n	n	n	n	n	x	x
Oc1c(Br)cc(Br)cc1C=Nc1cccc2ncccc12	x	73	x	x	x	x	43	55
COc1ccc(NS(=O)(=O)c2ccc(NC(=S)NC(=O)c3cccc(F)c3)cc2)nn1	n	41.8	n	n	n	n	n	n
Oc1ccc(Cl)cc1Nc1nc(NCC2CCCO2)c2ccccc2n1 (configuration not stated)	x	n	x	x	x	x	x	x
CCC(C)c1ccc(S(=O)(=O)N2CCN(c3ccccn3)CC2)cc1 (configuration not stated)	x	n	x	x	x	x	x	x
COc1ccc(NC(=O)c2sc3nc(-c4cccnc4)ccc3c2N)cc1	n	112	n	x	52	n	113	137
Cc1ccc(C)n1Cc1ccc(C(=O)O)cc1	62	92	n	n	n	n	36	110
O=C(NC(=S)NCc1cccnc1)c1cc(Br)ccc1Cl	x	n	x	x	x	x	x	x
CN(CCCNC(=O)CSc1cc(=O)n(C)c2cc(Cl)ccc12)Cc1ccccc1	n	n	n	n	n	n	x	x
O=C(O)CN1C(=O)/C(=C\c2cc([N+](=O)[O-])ccc2OCc2ccccc2Cl)SC1=S	x	51	x	x	x	x	n	47
Cn1cc(CCC(=O)NCc2ccc(Cl)cc2)c2ccccc21	x	53	x	x	x	x	n	n
N#Cc1ccsc1NC(=O)CN1CCN(c2ccccc2)CC1	n	n	n	n	n	n	x	x
CCN(CC)c1ccc2cc(-c3nc(-c4ccc(OC)cc4)cs3)c(=O)oc2c1	n	110.5	n	x	n	n	114.5	133.9
CCOc1ccccc1N(C)S(=O)(=O)c1ccc2[nH]cc(C(=O)N(CCOC)CCOC)c(=O)c2c1	x	n	x	x	x	x	x	x
O=C1C(=Cc2cccn2-c2ccc(O)cc2)C(=O)c2ccccc21	n	199	84[fluorescence artefact?]	n	70	n	152	190
CCO[C@H]1OC(C(N)=O)=C[C@@H](c2ccc(Br)cc2)[C@@H]1CCCO	n	n	n	n	n	n	x	x
CC1(C)CC(=O)C2=C(C1)OC1=C(C(=O)CC(C)(C)C1)C2c1ccc(O)cc1O	n	+	n	n	n	n	148	194
COc1ccc(-c2n(Cc3ccccc3)c3ccccc3[n+]2Cc2ccccc2)cc1	n	n	n	n	n	n	x	x
NS(=O)(=O)c1ccc(N=Nc2c[nH]c(=O)c(O)c2)cc1	n	163	n	x	n	n	169	195
COc1ccc(CNC(=O)Nc2ccc(C)cc2)cc1	n	n	n	n	n	n	x	x
O=C(CSc1nnc(-c2ccc(F)cc2)o1)c1ccc2c(c1)OCCO2	x	n	n	n	n	n	x	x
O=C1CCCN1CCCNc1ncnc2c1[nH]c1ccc(Cl)cc12	n	n	n	n	n	n	x	x
CCCCNC(=O)c1cn(C)c2ccc(S(=O)(=O)N3CC(C)CC(C)C3)cc2c1=O (configuration not stated)	x	n	x	x	x	x	x	x
COc1ccc(S(=O)(=O)N(C(=O)c2ccco2)c2cc3sc(=O)oc3c3ccccc23)cc1	n	45	n	n	n	n	n	n
Clc1ccccc1CSc1nnc(-c2ccncc2)o1	n	n	n	n	n	n	x	x
CN(C)c1ccc(N2C(=O)CSC2=S)cc1	n	46	n	n	n	n	n	n
OCCNCc1c(OCc2ccc(Cl)cc2)ccc2ccccc12	x	n	x	x	x	x	x	x
